In ChEMBL document CHEMBL1961873, “Compounds: GSK PKIS; Assays: Nanosyn kinase panel” (2012):

Tests used:
[1] = biological target: T1, 3-phosphoinositide-dependent protein kinase 1 (Homo sapiens) (UniProt O15530); conditions: at 0.1 µM;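 further: values are mean inhibition of PDK1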
T1 sequence (whole entry): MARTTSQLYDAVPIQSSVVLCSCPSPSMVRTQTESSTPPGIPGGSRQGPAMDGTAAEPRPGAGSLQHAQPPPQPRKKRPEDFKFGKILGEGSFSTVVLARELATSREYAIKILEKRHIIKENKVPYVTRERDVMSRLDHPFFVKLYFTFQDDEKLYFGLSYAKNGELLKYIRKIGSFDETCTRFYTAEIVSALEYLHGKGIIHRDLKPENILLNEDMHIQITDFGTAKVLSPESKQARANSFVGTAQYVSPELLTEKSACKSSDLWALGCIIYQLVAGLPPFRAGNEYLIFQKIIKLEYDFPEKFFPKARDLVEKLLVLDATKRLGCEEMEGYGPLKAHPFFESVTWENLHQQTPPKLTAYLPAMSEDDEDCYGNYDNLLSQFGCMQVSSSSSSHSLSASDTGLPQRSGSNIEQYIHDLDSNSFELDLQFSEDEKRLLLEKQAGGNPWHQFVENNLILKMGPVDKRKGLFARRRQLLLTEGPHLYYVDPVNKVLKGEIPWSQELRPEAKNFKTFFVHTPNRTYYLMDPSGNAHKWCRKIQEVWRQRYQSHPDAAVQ

[2] = biological target: cAMP-dependent protein kinase catalytic subunit alpha (Homo sapiens) (UniProt P17612); conditions: at 0.1 µM
[3] = biological target: cAMP-dependent protein kinase catalytic subunit alpha (Homo sapiens) (UniProt P17612); conditions: at 1 µM
[4] = biological target: Protein kinase C alpha type (Homo sapiens) (UniProt P17252); conditions: at 0.1 µM
[5] = biological target: Protein kinase C alpha type (Homo sapiens) (UniProt P17252); conditions: at 1 µM
[6] = biological target: Protein kinase C beta type (Homo sapiens) (UniProt P05771); conditions: at 0.1 µM
Sequence of Protein kinase C beta type (Homo sapiens) (P05771 2-671 limits assumed): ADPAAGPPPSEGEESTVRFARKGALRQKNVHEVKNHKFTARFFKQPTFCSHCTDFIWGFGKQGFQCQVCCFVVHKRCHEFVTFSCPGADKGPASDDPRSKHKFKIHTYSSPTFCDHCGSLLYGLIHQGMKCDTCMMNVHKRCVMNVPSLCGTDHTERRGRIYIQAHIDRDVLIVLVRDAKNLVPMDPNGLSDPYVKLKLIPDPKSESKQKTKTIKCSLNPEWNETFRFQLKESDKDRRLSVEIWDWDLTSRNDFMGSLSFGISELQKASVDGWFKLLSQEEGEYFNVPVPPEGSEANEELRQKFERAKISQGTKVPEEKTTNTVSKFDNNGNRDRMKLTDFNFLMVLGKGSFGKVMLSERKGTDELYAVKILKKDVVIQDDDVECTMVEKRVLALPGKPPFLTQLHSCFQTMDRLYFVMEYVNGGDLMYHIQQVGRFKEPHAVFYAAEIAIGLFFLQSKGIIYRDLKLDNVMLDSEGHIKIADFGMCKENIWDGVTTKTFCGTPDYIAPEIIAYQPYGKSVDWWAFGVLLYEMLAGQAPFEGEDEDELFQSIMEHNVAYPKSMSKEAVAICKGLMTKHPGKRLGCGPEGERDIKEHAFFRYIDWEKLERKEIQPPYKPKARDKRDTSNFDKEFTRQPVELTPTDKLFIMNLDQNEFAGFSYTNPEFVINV

[7] = biological target: Protein kinase C beta type (Homo sapiens) (UniProt P05771); conditions: at 1 µM
[8] = biological target: Protein kinase C eta type (Homo sapiens) (UniProt P24723); conditions: at 0.1 µM
Sequence of Protein kinase C eta type (Homo sapiens) (P24723 whole entry): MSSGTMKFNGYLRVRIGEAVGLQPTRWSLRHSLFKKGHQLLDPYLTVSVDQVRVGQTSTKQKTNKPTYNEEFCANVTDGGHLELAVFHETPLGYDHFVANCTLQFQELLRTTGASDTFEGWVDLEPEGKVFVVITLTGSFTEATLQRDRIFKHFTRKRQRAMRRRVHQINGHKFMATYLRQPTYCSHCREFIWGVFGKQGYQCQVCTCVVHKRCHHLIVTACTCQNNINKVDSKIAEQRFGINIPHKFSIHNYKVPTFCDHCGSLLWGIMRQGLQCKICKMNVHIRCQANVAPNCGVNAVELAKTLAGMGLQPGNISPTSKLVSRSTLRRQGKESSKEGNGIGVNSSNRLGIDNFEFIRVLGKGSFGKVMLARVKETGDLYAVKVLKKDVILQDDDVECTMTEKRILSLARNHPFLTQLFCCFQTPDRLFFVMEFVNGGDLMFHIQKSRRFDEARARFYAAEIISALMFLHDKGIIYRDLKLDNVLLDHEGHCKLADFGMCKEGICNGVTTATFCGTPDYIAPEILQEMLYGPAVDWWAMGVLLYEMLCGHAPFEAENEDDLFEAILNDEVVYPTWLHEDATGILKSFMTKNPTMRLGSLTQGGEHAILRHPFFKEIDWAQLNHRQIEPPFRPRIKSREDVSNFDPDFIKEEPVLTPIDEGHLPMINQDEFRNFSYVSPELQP

[9] = biological target: Protein kinase C eta type (Homo sapiens) (UniProt P24723); conditions: at 1 µM
[10] = biological target: Protein kinase C gamma type (Homo sapiens) (UniProt P05129); conditions: at 0.1 µM;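 further: values are mean percent inhibition of PKC gamma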

## CCC(=O)Nc1ccc(C)c(-c2ccc(C(=O)NCC3CC3)cc2)c1
[1]
  inhibition: 2.1%
[2]
  inhibition: 2.1%
[3]
  inhibition: 1.49%
[4]
  inhibition: -0.25%
[5]
  inhibition: 0.8%
[6]
  inhibition: 0.07%
[7]
  inhibition: -0.89%
[8]
  inhibition: 5.65%
[9]
  inhibition: 3.46%
[10]
  inhibition: 0.1%

## CS(=O)(=O)CCNCc1cc(-c2cc3c(Nc4ccc(OCc5cccc(F)c5)c(Cl)c4)ncnc3s2)cs1
[1]
  inhibition: 2.06%
[2]
  inhibition: 1.96%
[3]
  inhibition: 1.98%
[4]
  inhibition: 0.73%
[5]
  inhibition: 1.44%
[6]
  inhibition: 0.43%
[7]
  inhibition: 1.19%
[8]
  inhibition: 5.83%
[9]
  inhibition: 7.05%
[10]
  inhibition: 2.95%

## COc1ccc(-c2ccc3c(NC(=O)C4CC4)n[nH]c3n2)cc1
[1]
  inhibition: -1.04%
[2]
  inhibition: 1.31%
[3]
  inhibition: 1.22%
[4]
  inhibition: -0.95%
[5]
  inhibition: -0.98%
[6]
  inhibition: -0.58%
[7]
  inhibition: 1.54%
[8]
  inhibition: 1.15%
[9]
  inhibition: 1.68%
[10]
  inhibition: 0.57%

## NC(=O)c1cc(-c2ccc(F)cc2)cc(-c2ccncc2)c1N
[1]
  inhibition: 1.54%
[2]
  inhibition: 1.46%
[3]
  inhibition: 3.06%
[4]
  inhibition: 0.16%
[5]
  inhibition: 1.21%
[6]
  inhibition: -1.29%
[7]
  inhibition: 3.15%
[8]
  inhibition: 3.71%
[9]
  inhibition: 8.19%
[10]
  inhibition: 0.15%

## Fc1ccc(-c2ncn(C3CCNCC3)c2-c2ccnc(Oc3ccc(Oc4ccccc4)cc3)n2)cc1
[1]
  inhibition: 0.03%
[2]
  inhibition: 4.74%
[3]
  inhibition: 24.9%
[4]
  inhibition: 1.36%
[5]
  inhibition: 4.49%
[6]
  inhibition: 1.48%
[7]
  inhibition: 11.2%
[8]
  inhibition: 1.53%
[9]
  inhibition: 5.81%
[10]
  inhibition: 2.37%

## COc1ccc2ncn(-c3cc(O[C@H](C)c4ccccc4Cl)c(C(N)=O)s3)c2c1
[1]
  inhibition: 0.22%
[2]
  inhibition: -1.47%
[3]
  inhibition: -1%
[4]
  inhibition: -2.81%
[5]
  inhibition: -1.38%
[6]
  inhibition: 1.09%
[7]
  inhibition: 2.58%
[8]
  inhibition: 5.09%
[9]
  inhibition: 3.95%
[10]
  inhibition: 0.98%

## COc1cccc(-n2cnc3c(N/N=C/c4ccncc4)ncnc32)c1
[1]
  inhibition: 0.77%
[2]
  inhibition: -1.92%
[3]
  inhibition: 0.18%
[4]
  inhibition: -2.58%
[5]
  inhibition: -3.28%
[6]
  inhibition: 3.24%
[7]
  inhibition: 5.82%
[8]
  inhibition: 3.47%
[9]
  inhibition: 0.69%
[10]
  inhibition: 0.93%

## NCc1ccc(-n2c(-c3nonc3N)nc3cnccc32)cc1
[1]
  inhibition: 2.61%
[2]
  inhibition: 10.4%
[3]
  inhibition: 56.1%
[4]
  inhibition: 4.7%
[5]
  inhibition: 41%
[6]
  inhibition: 29.1%
[7]
  inhibition: 64.5%
[8]
  inhibition: 47.1%
[9]
  inhibition: 88.4%
[10]
  inhibition: 4.15%

## C#Cc1cccc(Nc2ncnc3ccc(OCCCCNCCS(C)(=O)=O)cc23)c1
[1]
  inhibition: 1.83%
[2]
  inhibition: -0.23%
[3]
  inhibition: -0.04%
[4]
  inhibition: -2.51%
[5]
  inhibition: 0.29%
[6]
  inhibition: 1.6%
[7]
  inhibition: 4.77%
[8]
  inhibition: 0.97%
[9]
  inhibition: 4.94%
[10]
  inhibition: 3.27%
